# Screens as filed in PubChem BioAssay.
# HSF-1 act: increases HSF-1 driven luciferase reporter signal; NIH3T3-HGL HSF-1 luciferase reporter, MG132, 8 h; 100% = twice DMSO control signal; activation, % at 9 µM; actives 1.7% (n = 300,000);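 active means mean replicate activation of at least 50% with a set share of replicates each reaching 50%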;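 further: 0% = median of the neutral control wells and 100% = twice that signal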
# HSF1 inhib: HSF1 inhibition; NIH3T3-HGL HSE-luciferase, MG132-induced, luminescence 8 h; hits give low values; activity change, negative = inhibition, % at 7.5 µM (by protocol); actives 0.77% (n = 300,000); AID 2098;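 active means more than half of replicate wells show activity change below -50%, luminescence cut by over half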;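 further: luciferase reports HSF-1 transcriptional activity via heat shock element; 0% = median of DMSO wells and -100% = zero luminescence signal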
# p-CIP stab down: compounds decreasing mouse p/CIP protein stability; Q05BA5; F442A p/CIP-EGFP cells, EGFP fluorescence, 16 h; decrease of EGFP signal, % at 10 µM; actives 0.01% (n = 290,000); AID 1984;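 active means EGFP signal decrease of at least 30% at 10 µM or well 3 SD below plate mean, unless failing retest; inactive means the rest, including hits failing retest or dose response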
# HSP90 refold inh: HSP90 refolding inhibition in rabbit reticulocyte lysate | luciferase refolding luminescence, 3 h | inhibition, % at 5.6 µM | actives 0.91% (n = 290,000);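 active means inhibition above the screen-wide mean plus 3 SD, computed separately per campaign, cut at about 16% in these data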;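 further: 0% = DMSO wells and 100% = 60 µM geldanamycin wells; inhibitors lower the luminescence because luciferase stays unfolded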
# Hsp70 act: transcriptional activators of Hsp70; actives 0.04% (n = 200,000); HeLa Hsp70 promoter luciferase reporter, luminescence; scaled: vehicle 0, proteasome-inhibitor control 100%; activation, % at 10 µM;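 active means activation above the mean across all tested compounds plus 3 SD, cutoff set per campaign, cut at about 5.5% in these data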;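 further: 100% = MG132 at 30 µM as the positive control and 0% = DMSO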
# NALP1 yeast inh: inhibitors of NALP1 inflammasome in yeast | S. cerevisiae NALP1/ASC/caspase-1 growth, X-gal OD620, 72 h | inhibition, % at 10 µM | actives 0.61% (n = 280,000); in the data active means inhibition mostly above about 24%, no sharp cut-off; inactive means mostly below about 32%
# Starred values were filed as active, the others as inactive; . = not tested or not shown. Only some compounds are listed: those with a hit (about 3.8% of all), similar ones and a draw of the others.
SMILES,HSF-1 act,HSF1 inhib,p-CIP stab down,HSP90 refold inh,Hsp70 act,NALP1 yeast inh
CCOC(=O)c1cccc(NC(=O)CCS(=O)(=O)c2ccc(Br)s2)c1,-93,-92*,-7,8,-1,-13
COCCn1c(SCC(=O)NCC2CCCO2)nc2c(c1=O)SCC2 (stereo not drawn),1,-3,-10,2,.,3
COc1ccc(N2C(=O)CC(N(C)CCc3ccc(OC)c(OC)c3)C2=O)cc1 (stereo not drawn),1,-2,-7,-2,0,41*
O=C(Nc1ccc2c(c1)OCCO2)c1coc2ccccc2c1=O,-61,-52*,7,5,0,11
COc1cc(Cl)cc(/C=C/c2ccc3ccccc3n2)c1OC(C)=O,183*,158,4,-4,0,23
Cc1c(C2=CCN(S(=O)(=O)c3ccc(Br)cc3)CC2)c2ccccc2n1C,-70,-60*,-22,4,0,30
COc1cccc(NC(=O)NNC(=O)CN2C(=O)COc3ccccc32)c1,45,9,-7,1,.,14
Cc1ccc2nc(-c3ccc(N4C(=NC(=O)CCC(=O)O)SC5CS(=O)(=O)CC54)cc3)sc2c1 (stereo not drawn),8,1,-6,2,0,6
CCC(CC)C(=O)c1c[nH]c(C(=O)NCCc2ccccn2)c1,6,-4,-3,1,0,14
COc1ccc(S(=O)(=O)NCCC(=O)NCc2cccs2)cc1,-77,-70*,-2,-1,0,4
CCN1C(=O)/C(=C\c2ccc3c(c2)OCO3)C(C(=O)OC)=C1C,63*,26,-5,0,0,-8
CSc1cccc(NC(=O)C2CCCN(S(=O)(=O)c3ccc(F)cc3)C2)c1 (stereo not drawn),5,7,-6,5,0,34
CCCc1nc(SCC(=O)c2ccc(OC)cc2)c2c(=O)n(C)c(=O)n(C)c2n1,.,.,3,.,.,.
COc1ccccc1CNC(=O)CNC(=O)[C@@H]1Cc2ccccc2CN1,-9,-9,6,-1,.,11
CSCCOC(=O)C1=C(C)NC(=O)NC1c1ccc2c(c1)OCO2 (stereo not drawn),56*,23,-9,10,.,17
O=C(COC(=O)c1ccccc1NCCO)NNC(=O)c1cccs1,8,1,.,.,.,.
COc1ccc(C(=O)/C=C/Nc2cc(C)on2)c(OC)c1,-66,-58*,-9,-3,0,5
Cc1ccc2nc(Nc3ccc(C)c(C)c3)c3nncn3c2c1,9,-3,-12,-1,.,21
Cc1c(NC(=O)C(C)N2CC(C)OC(C)C2)c(=O)n(-c2ccccc2)n1C (stereo not drawn),60*,16,-1,-3,0,-1
CCOC(=O)c1sc(NC(=O)CCN2CCC(C)CC2)c(C(=O)OCC)c1C,233*,191,9,-1,0,10
Cc1nnc(NC(=O)c2nc(S(=O)(=O)Cc3ccccc3)ncc2Cl)s1,-39,-35,-20,5,.,-6
CCOC(=O)CN1C(=O)S/C(=C/c2ccc3c(c2)n(C)c(=O)n3C)C1=O,-44,-27,-15,2,0,10
CC(C)(C)NC(=O)C(c1ccncc1)N(Cc1ccco1)C(=O)c1ccc(-c2ccccc2)[nH]1 (stereo not drawn),138*,102,9,-2,0,18
N/C(=N\OC(=O)C(c1ccccc1)c1ccccc1)c1cccnc1,-1,4,-6,-2,0,6
CCc1ccc(C)[n+](CC(=O)c2cccs2)c1,-11,-14,-3,1,.,7
SMILES,HSF-1 act,HSF1 inhib,p-CIP stab down,HSP90 refold inh,Hsp70 act,NALP1 yeast inh
Cc1[nH]c(C)c(C(=O)/C=C/c2ccc([N+](=O)[O-])cc2)c1C,70*,33,-13,9,.,-1
CSc1nsc(SCC(=O)NCc2ccc(C)cc2)n1,-84,-79*,26,-5,.,-7
CN(c1ccccc1)c1ccc(/C=C(\CCC(=O)O)c2nc3ccccc3s2)cc1[N+](=O)[O-],57*,16,-6,-2,0,30
CC(=O)Oc1ccc(/C(C)=N\N2CCN(Cc3ccc(Cl)cc3)CC2)cc1,-7,-2,-7,1,.,40
O=c1c2sccc2nc(SCc2ccc([N+](=O)[O-])cc2)n1Cc1ccccn1,59*,19,-8,2,0,27
O=C(Nc1cccc2ccccc12)c1ccc([N+](=O)[O-])s1,71*,41,-14,3,0,42
Cc1cc(Cl)ccc1OCCCC(=O)N1CCCCC1,15,6,6,-6,0,-24
CS(=O)(=O)c1nc(-c2ccco2)cc(C(F)(F)F)n1,-73,-74*,5,3,0,61*
COc1cccc(C(=O)Nc2c(C)nn(-c3ccccc3)c2C)c1,5,2,1,2,0,13
C=CCn1c(COc2ccccc2)nnc1SCC(=O)Nc1ccc2c(c1)OCCO2,9,4,-7,-1,0,-6
COc1cccc(NC2SC(=O)N(c3ccccc3)C2=O)c1 (stereo not drawn),59*,35,-5,-1,0,26
O=C(Cn1cc([N+](=O)[O-])nc1[N+](=O)[O-])N1CCN(c2ccccc2)CC1,2,11,2,0,0,4
COc1ccc(C(c2c(C)n(C)n(-c3ccccc3)c2=O)c2c(C)n(C)n(-c3ccccc3)c2=O)cc1OC,28,7,-1,1,.,19
O=C(N/N=C/c1ccccc1F)c1csc2c1CCCC2,65*,46,-16,1,0,5
CC(C)CNC(=O)CN1C(=O)NC2(CCc3ccccc32)C1=O (stereo not drawn),3,-9,-16,3,.,-4
CC1(C)C=C2C(=NN(c3ccccc3)C(N)=C2C#N)CO1,-78,-71*,6,-1,.,-46
CC1(C)CC(NC(=O)C(Cl)(Cl)Cl)CC(C)(C)N1,-4,-2,-4,-2,0,20
Cc1ccc(-n2c(C)cc(C(=O)CSc3nncs3)c2C)cc1,67*,39,-13,1,0,12
CN(C)c1ccc(N=Nc2cccc3ccoc23)cc1,41,12,4,1,.,9
O=C(c1cccc(S(=O)(=O)N2CCCC2)c1)N1CCCC(C(F)(F)F)C1 (stereo not drawn),4,-3,.,.,.,.
Cc1ccccc1-n1c(-c2ccc(Cl)cc2)cnc1SCC(=O)NC1CCS(=O)(=O)C1 (stereo not drawn),70*,14,3,1,0,23
COc1cccc(-n2nc(-c3ccnn3-c3cccc(Cl)c3)c(=O)n(C)c2=O)c1,-64,-54*,-11,3,.,.
Cc1cc(C)c(C(=O)/C=C/c2cccc3ccccc23)c(=O)[nH]1,84*,65,0,5,0,24
Cc1cc(NC(=O)C(C)C)ncc1NC(=O)c1cccc(F)c1,4,2,-3,-2,0,20
O=C(N/N=C/c1cn(-c2cccs2)nc1-c1ccccc1)c1ccc(O)cc1,57*,21,5,5,0,14
